The entries come from a sample that favours hits as a whole.
TNAP act mid DEA – human TNAP enzyme activators, primary screen, biochemical, luminescent, intermediate phosphate acceptor level; Alkaline phosphatase, tissue-nonspecific isozyme (Homo sapiens), P05186; purified TNAP, CDP-star luminescence, 100 mM DEA, 30 min; stronger effect = higher value; scale: 0 levamisole-inhibited, 1 vehicle-only enzyme; activation factor at 20 µM; 64,000 tested, under 10 active; AID 813, 2007;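 active = activation factor of at least 2 at 20 µM, relative to controls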
HePTP inh – inhibitors of human HePTP phosphatase, primary screen, biochemical, absorbance, leukemia target. Tyrosine-protein phosphatase non-receptor type 7 (Homo sapiens), P35236. 0.64% of 110,000 active. inhibition, % at 20 µM. recombinant HePTP phosphatase activity, OD absorbance; in the data active = inhibition above about 50%;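 note: plate controls were vehicle for no effect and reference inhibitor for full effect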
FXIa mix inh – FXIa protease inhibitors in compound pools, primary screen, biochemical, 10-compound mixtures. purified FXIa, fluorogenic substrate, pooled mixtures. AID 680, 2007. inhibition, % at 5 µM. 0.19% of 62,000 active;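 note: each value is inhibition by a whole ten-compound pool holding the compound; 0% = enzyme with no mixture and 100% = wells lacking enzyme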
Calb biofilm kill – clotrimazole potentiators killing Candida biofilms, primary screen, with clotrimazole, Alamar Blue; inhibition, % at 6 µM; C. albicans biofilm + clotrimazole; 0.14% of 85,000 active;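 active = inhibition above 20%; inactive = inhibition below 20%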;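 note: preformed 24 hr biofilms exposed to compound for 48 hr; 0% = biofilm without compound and 100% = blank killed by clotrimazole plus chlorhexidine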
FXIIa mix inh – human factor XIIa inhibitors, primary screen, biochemical, pooled compound mixtures, fluorogenic substrate; Coagulation factor XII (Homo sapiens), P00748; inhibition, % at 5 µM; purified FXIIa; 0.2% of 62,000 active; AID 684, 2007;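 note: 0% = enzyme without compound and 100% = no enzyme blank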
D1 allo mod – D1 CRE-luciferase signal change, two-sided – cell-based, HEK293 D1, dopamine EC30, D1 allosteric modulator project, primary screen; D(1A) dopamine receptor (Homo sapiens), P21728; dopamine EC30 potentiation; actives deviate in either direction; B-score at 10 µM; 5.9% of 58,000 active; AID 641, 2007;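 active = luminescence count or its row- and column-corrected plate score outside the 99.7% band of the plate's sample wells, on either side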
Target sequence (P21728 whole entry, looked up): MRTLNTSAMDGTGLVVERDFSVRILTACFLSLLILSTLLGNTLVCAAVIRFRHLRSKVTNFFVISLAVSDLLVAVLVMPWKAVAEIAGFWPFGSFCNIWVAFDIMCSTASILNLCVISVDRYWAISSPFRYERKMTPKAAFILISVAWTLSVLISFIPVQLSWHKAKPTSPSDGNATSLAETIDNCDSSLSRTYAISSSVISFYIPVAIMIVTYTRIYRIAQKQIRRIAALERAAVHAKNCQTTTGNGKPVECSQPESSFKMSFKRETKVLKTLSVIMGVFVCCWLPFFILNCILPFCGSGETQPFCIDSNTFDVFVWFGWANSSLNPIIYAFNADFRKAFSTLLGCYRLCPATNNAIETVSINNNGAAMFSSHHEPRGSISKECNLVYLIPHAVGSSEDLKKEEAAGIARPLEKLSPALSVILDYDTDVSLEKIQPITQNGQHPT
D1 mod confirm – D1 receptor positive allosteric modulators, retest, confirmation, cell-based, HEK293 D1, CRE-luciferase, duplicate. shares compounds with D1 allo mod. dopamine EC30 potentiation; stronger effect = higher value. luminescence at 10 µM. 88% of 2,200 active. AID 642, 2007;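 active = luminescence in either of two replicates above the same-plate mean plus 3 SD of the low-dose dopamine control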
D1 no dopamine – D1 receptor agonism without dopamine, confirmation, mechanism study for D1 allosteric modulator project, cell-based, HEK293 D1, CRE-luciferase, secondary assay 1; shares compounds with D1 allo mod; luminescence, no dopamine; stronger effect = higher value; luminescence at 10 µM; 0.8% of 1,900 active; in the data active = luminescence above about 3900
Isoprot counter – isoproterenol response counter-screen activity for D1 modulators. shares compounds with D1 allo mod. HEK293 D1 CRE-luciferase, isoproterenol EC30 counter-screen; stronger effect = higher value. luminescence at 10 µM. 63% of 2,200 active;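 active = luminescence in either replicate above plate mean of wells with a partly effective reference agonist dose plus 3 SD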;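 note: isoproterenol raises cAMP through native beta-adrenoceptor Gs so signal bypasses D1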
* = called active by the depositor; nt = not tested or not shown. Cut-off read from the data, not from the text of the source, unless noted: active = inhibition above about 20% (passing the limit was not always enough); inactive = the rest.

SMILES	TNAP act mid DEA	HePTP inh	FXIa mix inh	Calb biofilm kill	FXIIa mix inh	D1 allo mod	D1 mod confirm	D1 no dopamine	Isoprot counter
CC1CCCN(c2nc3nonc3nc2N2CCCC(C)C2)C1 (stereo unspecified)	nt	nt	nt	5	nt	nt	nt	nt	nt
CCOc1ccccc1C(=O)N1CCN(c2cccc(Cl)c2)CC1	0.8	12	4	2	9	5.6*	10528*	2016	3608*
O=C(NCCN1CCOCC1)c1ccc2c(c1)N(Cc1ccccc1F)C(=O)CS2	0.9	1	1	9	11	-0.033	nt	nt	nt
C=CCSc1nc2c(c(=O)[nH]c(=O)n2C)n1Cc1ccc(C)cc1	0.9	-1	20	0	3	nt	nt	nt	nt
COc1cc2c(cc1OC)CN(C(=O)c1cccs1)CC2	1	11	9	nt	-13	5.1*	8784*	1504	4064*
Clc1ccccc1-c1nn2c(-c3ccncc3)nnc2s1	0.9	3	2	1	1	4.9*	7940*	1776	2952
Nc1cc(N)nc(SCC(=O)N2CCCCC2)n1	0.9	-9	5	6	8	-0.068	nt	nt	nt
CCCOc1ccccc1NC(=O)c1ccc(N)cc1	0.9	3	7	1	3	3*	7556*	1560	3068
CC(Oc1cccc(Cl)c1)C(=O)Nc1ccccc1Br (stereo unspecified)	nt	-4	nt	nt	nt	nt	nt	nt	nt
CCC1CCCCN1CC(=O)Nc1cc(C)nn1-c1nc(C)cc(C)n1 (stereo unspecified)	1	8	7	6	6	0.64	nt	nt	nt
CC1Cc2ccccc2N1C(=O)CSc1nc2cc3c(cc2cc1C#N)OCO3 (stereo unspecified)	0.9	0	-2	nt	2	5.1*	13756*	1776	4904*
CCc1nc(NCCCCCO)c2nnn(Cc3ccccc3F)c2n1	nt	nt	nt	3	nt	nt	nt	nt	nt
COc1ccccc1C1=Nn2c(nnc2C2CCCCC2)SC1	1	7	11	5	13	11*	20508*	1724	6996*
N#CCNC1CC(=O)N(c2ccc(Br)cc2)C1=O (stereo unspecified)	nt	-4	nt	nt	nt	nt	nt	nt	nt
C#CCNc1nc(CC)nc2c1nnn2Cc1ccccc1F	0.9	-1	-3	10	9	5.9*	15288*	1616	4944*
CCOc1ccc(-c2nnc(-c3cccnc3)o2)cc1OCC	0.9	4	8	-6	3	8.1*	20776*	1752	3728*
COc1ccc(Cn2nnc3c(=O)[nH]c(C4CCCN(C(=O)c5ccccc5)C4)nc32)cc1 (stereo unspecified)	0.9	-6	2	19	2	4.3*	10456*	1612	3008
COc1ccc(N/C=C2\CCOC2=O)cc1	0.9	7	0	7	3	3.2*	4948	1600	2328
CCOc1ccc(C(=O)OCc2nnc(-c3cccs3)o2)cc1OC	1	4	3	8	-3	15*	16352*	1560	6848*
COc1ccc2ncn(-c3ccccc3)c2c1	0.9	-7	-5	6	10	5.1*	8964*	1568	3308
CN1C(=O)/C(=C/c2ccc(-c3ccc(C(=O)O)cc3)o2)SC1=S	nt	20	nt	nt	nt	nt	nt	nt	nt
COc1ccc(-c2cn3ccccc3n2)cc1OC	0.9	6	2	12	5	12*	12712*	nt	3136*
COc1ccc(Cl)cc1N(CC(=O)NCC1CCCO1)S(=O)(=O)c1ccc(C)c([N+](=O)[O-])c1 (stereo unspecified)	nt	7	nt	nt	nt	nt	nt	nt	nt
COC(=O)c1ccccc1NC=C1C(=O)OC2(CCCCC2)OC1=O	1	8	nt	4	nt	nt	nt	nt	nt
COc1ccc(S(=O)(=O)Nc2cccc3ccccc23)cc1Br	nt	6	nt	nt	nt	nt	nt	nt	nt
SMILES	TNAP act mid DEA	HePTP inh	FXIa mix inh	Calb biofilm kill	FXIIa mix inh	D1 allo mod	D1 mod confirm	D1 no dopamine	Isoprot counter
CCC1CCc2c(sc(NC(=O)Nc3ccccc3)c2C(N)=O)C1 (stereo unspecified)	nt	8	nt	nt	nt	nt	nt	nt	nt
N#CC1=C(N)C(C#N)(C#N)C(c2ccc[nH]2)C2CCCC=C12 (stereo unspecified)	0.9	2	8	nt	6	2.8*	4776	1816	2336
O=C1/C(=C\c2cccs2)CC2CC1C/C(=C/c1cccs1)C2=O	nt	6	nt	nt	nt	nt	nt	nt	nt
C1=NC(c2ccccc2)C(c2ccccc2)=NN1 (stereo unspecified)	nt	1	nt	nt	nt	nt	nt	nt	nt
Cc1cc2n(n1)C(c1ccccc1Cl)Nc1ccccc1-2 (stereo unspecified)	0.9	3	-3	-3	3	14*	16788*	1488	3152*
O=C(Nc1cc(C(F)(F)F)cc(C(F)(F)F)c1)c1cccc(Br)c1	nt	5	nt	nt	nt	nt	nt	nt	nt
CC(C)c1ccc(-c2nc(N3CCCCC3)[nH]c(=O)c2C#N)cc1	0.9	-6	1	8	2	5.5*	19464*	1772	3288
CC1(C)Cc2nc(-c3ccccc3)n3cnnc3c2CO1	1	7	9	3	4	9.5*	13436*	1760	3524*
CCOC(=O)c1c(C)nc2sccn12	0.9	1	6	6	2	2.6*	12992*	1936	2928
COc1ccc(CN2CCN(Cc3ccccc3Cl)CC2)c2ccccc12	nt	-5	nt	nt	nt	nt	nt	nt	nt
CCCn1c(SCC(=O)Nc2ccccc2C(=O)OC)nc2c1c(=O)n(C)c(=O)n2C	0.8	12	5	11	2	8.5*	12220*	1740	3848*
COc1cc(/C=C2/C(=O)NN(c3ccc(C)c(C)c3)C2=O)cc([N+](=O)[O-])c1O	nt	-2	nt	nt	nt	nt	nt	nt	nt
Cc1cc(C)c([N+](=O)[O-])cc1-c1ccc(/C=c2\sc3nc4ccccc4n3c2=O)o1	nt	8	nt	nt	nt	nt	nt	nt	nt
Cc1cc(C)nc(SCC(=O)N2CCCCC2)n1	0.9	5	3	-2	6	2.9*	5424*	1632	2288
COc1cccc(C(=O)N2CCNCC2)c1OC	nt	-2	nt	nt	nt	nt	nt	nt	nt
CCCCOc1ccc(C2C(C#N)=C(N)OC3=C2C(=O)CC(C)(C)C3)cc1 (stereo unspecified)	nt	-13	nt	nt	nt	nt	nt	nt	nt
COc1cc2c(cc1OC)CN(C(=O)COc1ccc(C)c(C)c1)CC2	0.9	17	10	1	-17	13*	21228*	1676	5744*
Oc1ccc(N2CCN(c3ncnc4sc5c(c34)CCC5)CC2)cc1	0.9	9	9	5	0	-1.9	nt	nt	nt
CCCn1c(N2CCN(CC(=O)c3c[nH]c4ccccc34)CC2)nc2c1c(=O)[nH]c(=O)n2C	0.8	9	3	3	-14	-0.66	nt	nt	nt
O=C1c2c(Cl)c(Cl)c(Cl)c(Cl)c2C(=O)C1(Nc1ccccc1)c1ccccc1	nt	-3	nt	nt	nt	nt	nt	nt	nt
